Where “and” joins values, the source holds several entries; their conditions need not be identical. Identical values can stand only once. Inconclusive results are not listed. Values without a mark were called inactive. Calls of active or inactive are those of the source. The call rests on the fitted dose curve; in most records, active means well fitted curve in the direction sought with a large enough effect; inconclusive means small, poorly fitted or top-dose-only effect, or another doubt; inactive means no such curve, though single readings can be large; an effect the other way counts as inactive or inconclusive.
Legend:
[1] = Viability qHTS for spleen associated tyrosine kinase inhibitor (SYKi) drug resistant MV4-11 cells (AID 1963824); further: nearly all actives have a fitted effect of over 35% in size
In short: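 SYK-inhibitor-resistant MV4-11 AML cells were seeded at 500 per well onto compound and cultured 72 hours (37 °C, 5% CO2). CellTiter-Glo was then added, and after 10 min at room temperature, luminescence gave viability.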

[2] = Quantitative highthroughput screen to assess conditional lethalithy of NOMO1 cells grown in RPMI1640 with untreated serum (RPMI+s) (AID 1963876); further: nearly all actives have a fitted effect of over 35% in size;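 on Viability: 100% = DMSO wells and 0% = empty wells without cells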
In short: (§1)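 Each medium arm—HPLM with 10% dialyzed FBS, or RPMI1640 with 5 mM glucose and 10% untreated or dialyzed FBS—was screened against an 11-point, 3-fold compound titration for 48 h at 37 °C, with CellTiter-Glo luminescence as endpoint.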

[3] = Quantitative highthroughput screen to assess conditional lethalithy of NOMO1 cells grown in Human Plasma-Like Medium with dialyzed fetal bovine serum (HPLM+ds) (AID 1963878); further: nearly all actives have a fitted effect of over 35% in size;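 on Viability: 100% = DMSO wells and 0% = empty wells on each plate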
In short: as §1

[4] = Quantitative highthroughput screen to assess conditional lethalithy of P12 Ichikawa cells grown in RPMI1640 with untreated serum (RPMI+s) (AID 1963881); conditions: Potency: viability; further: nearly all actives have a fitted effect of over 35% in size;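 on Viability: series mostly up to about 46 µM; 100% = DMSO wells and 0% = empty wells without cells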
In short: as §1

[5] = Cellular viability qHTS for adrenocortical cancer (ACC) cell line NCI-H295R (AID 1963990); further: nearly all actives have a fitted effect of over 60% in size
In short: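 Luminescent ATP read-out (CellTiter-Glo, 20 min RT) after 48 h drug exposure of NCI-H295R cells; a titration up to 46 uM final. Data normalized to doxorubicin (100% inhibition) and DMSO (0%); 4-parameter fit gives IC50, max response.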

[6] = Quantitative highthroughput screen to assess conditional lethalithy of NOMO1 cells grown in RPMI1640 with dialyzed fetal bovine serum (RPMI+ds) (AID 1963877); further: nearly all actives have a fitted effect of over 30% in size;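 on Viability: series mostly up to about 46 µM; 100% = DMSO control wells and 0% = empty wells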
In short: as §1

[7] = Quantitative highthroughput screen to assess conditional lethalithy of P12 Ichikawa cells grown in Human Plasma-Like Medium with dialyzed fetal bovine serum (HPLM+ds) (AID 1963879); conditions: Potency: viability; further: nearly all actives have a fitted effect of over 35% in size; on Viability: series mostly up to about 46 µM
In short: as §1

[8] = Quantitative highthroughput screen to assess conditional lethalithy of SEM cells grown in RPMI1640 with unreated serum (RPMI+s) (AID 1963883); further: nearly all actives have a fitted effect of over 35% in size;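 on Viability: 100% = DMSO wells and 0% = empty wells without cells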
In short: as §1

[9] = Quantitative highthroughput screen to assess conditional lethalithy of SEM cells grown in RPMI1640 with dialyzed fetal bovine serum (RPMI+ds) (AID 1963884); further: nearly all actives have a fitted effect of over 35% in size;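 on Viability: series mostly up to about 46 µM; 100% = DMSO control wells and 0% = empty wells without cells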
In short: as §1

[10] = Cellular viability qHTS for adrenocortical cancer (ACC) cell line SW-13 (AID 1963989); conditions: SW-13 ACC cells viability, CellTiter-Glo, 48 h; activity (max response): active compounds read low; further: nearly all actives have a fitted effect of over 65% in size;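 on activity (max response): cells grown in serum-free medium with ITS supplement; on the % scale 0 is the no-effect control and ±100 the full control effect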
In short: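 SW-13 cells in ITS-supplemented serum-free DMEM were plated overnight, then exposed for 48 h at 37C to compound titrations (up to 46 uM final). Viability was read by CellTiter-Glo luminescence; four-parameter logistic fits gave IC50 and efficacy.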

[11] = Quantitative highthroughput screen to assess conditional lethalithy of P12 Ichikawa cells grown in RPMI1640 with dialyzed fetal bovine serum (RPMI+ds) (AID 1963880); conditions: Potency: P12-Ichikawa viability; further: nearly all actives have a fitted effect of over 35% in size;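 on Viability: 100% = DMSO wells and 0% = empty wells on each plate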
In short: as §1

[12] = Quantitative highthroughput screen to assess conditional lethalithy of SEM cells grown in Human Plasma-Like Medium with dialyzed fetal bovine serum (HPLM+ds) (AID 1963882); further: nearly all actives have a fitted effect of over 35% in size; on Viability: series mostly up to about 46 µM
In short: as §1
Potency means the concentration at half of the fitted maximal effect.

| SMILES | Potency [1] | Potency [2] | Potency [3] | Potency [4] | Potency [5] | Potency [6] | Potency [7] | Potency [8] | Potency [9] | activity (max response) [10] [%] | Potency [11] | Potency [12] | Potency [10] |
| --- | --- | --- | --- | --- | --- | --- | --- | --- | --- | --- | --- | --- | --- |
| CN(C)C(=O)c1ccc(S(=O)(=O)c2ccc(NC(=O)[C@@](C)(O)C(F)(F)F)c(Cl)c2)cc1 | 9.2 µM (active) and 3.72 µM (active) | 11.8 µM (active) | 10.5 µM (active) | 14.8 µM (active) | inactive | – | – | – | – | – | – | – | – |
| CC(C)(Sc1ccc(CCN(CCCCC2CCCCC2)C(=O)NC2CCCCC2)cc1)C(=O)O | 18.6 µM (active) | inactive | – | inactive | inactive | inactive | inactive | inactive | inactive | 4.08 | – | – | – |
| CCCCC(F)(F)[C@@]1(O)CC[C@H]2[C@H](CC(=O)[C@@H]2CCCCCCC(=O)O)O1 | 0.0295 µM (active) | inactive | – | inactive | inactive | inactive | inactive | inactive | inactive | 8.13 | inactive | inactive | – |
| c1ccc2c(Cc3c[nH]c4ccccc34)c[nH]c2c1 | 20.9 µM (active) | inactive | 20.9 µM (active) | – | – | – | – | – | 20.9 µM (active) | – | – | – | – |
| C[C@@H]1CC[C@@]2(OC1)OC1CC3C4CC=C5CC(O)CCC5(C)C4CCC3(C)C1[C@@H]2C (stereo not given in full) | inactive | 14.8 µM (active) | 13.2 µM (active) | – | inactive | – | 11.8 µM (active) | – | – | -3.87 | 18.7 µM (active) | – | – |
| O=C1NC(=O)C(c2ccccc2[N+](=O)[O-])=C1Nc1ccc(O)c(Cl)c1 | 16.6 µM (active) | 18.7 µM (active) | – | – | inactive | 18.7 µM (active) | – | – | – | -17.3 | 14.8 µM (active) | 16.6 µM (active) | – |
| CN(C)CC(C)(C)CNc1nn2c(-c3ccccc3)nnc2cc1C1CCC1 | 0.0103 µM (active) | 20.9 µM (active) | 10.5 µM (active) | – | – | – | 10.5 µM (active) | – | – | -3.73 | 18.7 µM (active) | – | – |
| O=c1cc(-c2ccccc2)oc2cc(O)c(O)c(O)c12 | 18.6 µM (active) | 5.9 µM (active) | inactive | 9.35 µM (active) | – | – | 5.9 µM (active) | 4.18 µM (active) | 8.33 µM (active) | -15.6 | – | – | – |
| COc1cc([C@@H](CC(=O)O)c2ccc(C)c(CN3C[C@@H](C)Oc4ccccc4S3(=O)=O)c2)cc2nnn(C)c12 | 7.42 µM (active) | inactive | – | 14.8 µM (active) | inactive | inactive | – | – | – | – | 18.6 µM (active) | – | – |
| COc1cc2c(NC3CCN(C(C)C)CC3)nc(C3CCCCC3)nc2cc1OCCCN1CCCC1 | 3.32 µM (active) | – | 23.5 µM (active) | 23.5 µM (active) | 12.6 µM (active) | 20.9 µM (active) | – | 26.4 µM (active) | – | – | 20.9 µM (active) | 16.6 µM (active) | 17.8 µM (active) |
| O=C(c1cc(Cc2n[nH]c(=O)c3ccccc23)ccc1F)N1CCN(C(=O)C2CC2)CC1 | 16.6 µM (active) | inactive | – | – | inactive | – | – | 6.62 µM (active) | – | – | 20.9 µM (active) | – | – |
| Nc1nc2[nH]cc(CCc3ccc(C(=O)N[C@@H](CCC(=O)O)C(=O)O)cc3)c2c(=O)[nH]1 | 0.263 µM (active) | inactive | – | – | 3.16 µM (active) | – | – | – | – | – | – | – | – |
| O=c1[nH]c(=O)n(C2CCCO2)cc1F (stereo not given) | 18.6 µM (active) | – | inactive | – | inactive | inactive | inactive | inactive | – | 4.88 | – | inactive | – |
| O=C(O)c1ccc(Nc2ncc3c(n2)-c2ccc(Cl)cc2C(c2c(F)cccc2F)=NC3)cc1 | 0.206 µM (active) | – | 0.59 µM (active) | 0.935 µM (active) | – | 0.662 µM (active) | 1.18 µM (active) | – | – | -30 | – | – | – |
| Cc1ccc(C(=O)Nc2ccc(Oc3cc4cnn(C)c4cc3-c3cn[nH]c3)c(F)c2)c(=O)n1-c1ccc(F)cc1 | 0.0047 µM (active) | – | 7.41 µM (active) | 6.6 µM (active) | – | 9.33 µM (active) | 6.6 µM (active) | 0.467 µM (active) | 0.234 µM (active) | -20.9 | 7.41 µM (active) | 0.295 µM (active) | – |
| COc1ccc(C(=O)CC2(O)C(=O)Nc3c(Cl)ccc(Cl)c32)cc1 (stereo not given) | 3.26 µM (active) | 9.35 µM (active) | – | 4.69 µM (active) | inactive | – | 4.18 µM (active) | 3.72 µM (active) | 4.18 µM (active) | -14.9 | – | 4.18 µM (active) | – |
| COc1ccc(C2=N[C@H](c3ccc(Cl)cc3)[C@H](c3ccc(Cl)cc3)N2C(=O)N2CCNC(=O)C2)c(OC(C)C)c1 | 16.6 µM (active) | 23.5 µM (active) | – | – | – | – | – | 0.418 µM (active) | 0.187 µM (active) | – | – | 0.235 µM (active) | 31.6 µM (active) |
| c1cncc(CN2CCC(n3ncc4c(N5CCOCC5)nc(-c5ccc6[nH]ccc6c5)nc43)CC2)c1 | 1.84 µM (active) and 1.86 µM (active) | 16.6 µM (active) | – | 13.2 µM (active) | 3.55 µM (active) | – | – | 14.8 µM (active) | 14.8 µM (active) | – | 13.2 µM (active) | – | – |
| Cc1cc(C(=O)N2CCN(c3cccc(Cl)c3)CC2)n(-c2ccccc2)n1 | 1.46 µM (active) | 7.43 µM (active) | – | 3.32 µM (active) | 0.447 µM (active) | – | 1.48 µM (active) | 2.64 µM (active) | 1.87 µM (active) | – | 2.96 µM (active) | – | 0.355 µM (active) |
